Experimental data published in PubChem BioAssay (NCI).
Compounds without any hit were thinned out: in the full panel of roughly 83,000, 20% have a hit.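 For each line, cells grew in 96-well plates with the test compound present at a single concentration for 48 hours.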 Calls of active or inactive are those of the source. How the source made its calls: active means growth percent below 10; inactive means the rest.

How the values were obtained:
Test in all cases: NCI-60 one-dose screen, 48 h (100 = growth as untreated, 0 = no growth, -100 = all killed)
Conditions in all cases: 10 µM
[1] = tested on: HCT-15 colon
[2] = tested on: HT29 colon
[3] = tested on: SNB-75 CNS
[4] = tested on: SNB-19 CNS
[5] = tested on: U251 CNS
[6] = tested on: PC-3 prostate
[7] = tested on: SK-MEL-5 melanoma
[8] = tested on: LOX IMVI melanoma
[9] = tested on: SK-MEL-28 melanoma
[10] = tested on: EKVX NSCLC
[11] = tested on: SN12C renal
[12] = tested on: UO-31 renal
[13] = tested on: TK-10 renal
[14] = tested on: ACHN renal
[15] = tested on: CAKI-1 renal
[16] = tested on: A498 renal
[17] = tested on: CCRF-CEM leukemia
[18] = tested on: MOLT-4 leukemia
[19] = tested on: SK-MEL-2 melanoma
[20] = tested on: UACC-62 melanoma

Measured: growth

CCc1c2c(nc3ccc(OC(=O)N4CCC(N5CCCCC5)CC4)cc13)-c1cc3c(c(=O)n1C2)COC(=O)[C@]3(O)CC
inactive: [1] 53.1% | [2] 28.8% | [4] 26% | [5] 13.6% | [6] 40.9% | [9] 67% | [10] 67.2% | [11] 16.2% | [12] 11.6% | [13] 81.6%
active: [3] -5.06% | [7] -11.9% | [8] 4.61% | [14] 1.66% | [15] -17.4% | [16] 9.23% | [17] 5.44% | [18] -20.6%

COc1ccccc1N1CCCSC1=Nc1ccccc1
inactive: [1] 115% | [2] 150% | [3] 232% | [4] 92.9% | [5] 105% | [6] 92.9% | [7] 96.6% | [8] 92.5% | [9] 95.9% | [19] 121% | [10] 110% | [11] 91.6% | [12] 81.2% | [14] 114% | [16] 99.8% | [17] 67.6% | [18] 62.1%

OC(CCN1CCCC1)(c1ccccc1)C1CCCCC1 (centres undefined)
inactive: [1] 92.4% | [2] 101% | [3] 84% | [4] 107% | [5] 105% | [6] 98.6% | [7] 89.8% | [8] 99.9% | [9] 105% | [19] 111% | [10] 97.5% | [11] 95.9% | [13] 108% | [14] 94.7% | [15] 95.7% | [16] 116% | [17] 98.2% | [18] 109%

NS(=O)(=O)c1ccc(Br)cc1
inactive: [1] 94.8% | [2] 91.8% | [3] 93.2% | [4] 96.9% | [5] 102% | [6] 75.6% | [7] 104% | [8] 98.5% | [19] 101% | [10] 90.3% | [12] 97.1% | [13] 90.4% | [14] 107% | [16] 115% | [17] 104% | [18] 92.7%

c1cnc2[nH]cc(-c3nc(-c4ccsc4)cs3)c2c1
inactive: [1] 86.1% | [2] 104% | [3] 90.7% | [4] 102% | [5] 90.4% | [7] 81.6% | [20] 96.2% | [8] 96.2% | [9] 122% | [19] 102% | [10] 42.6% | [11] 92% | [12] 62.7% | [13] 138% | [14] 85.3% | [15] 96.3%

COc1cc(-c2nn(-c3cccc(NC(=O)CCN4CCN(c5ccccc5)CC4)c3)cc2-c2ccncc2)ccc1Cl
active: [2] 4.96% | [8] 6.98% | [19] -0.713% | [16] 5.91%
inactive: [1] 20.8% | [3] 36.8% | [4] 35.9% | [5] 17.2% | [6] 22% | [7] 22% | [9] 28.9% | [10] 38.1% | [11] 32.4% | [12] 37.8% | [13] 23.5% | [14] 18% | [17] 17.8% | [18] 15.4%

COc1ccc2c(c1)C(=O)/C(=C/c1ccc([N+](=O)[O-])o1)O2
inactive: [4] 19.9% | [6] 58.9%
active: [1] -48.5% | [2] -63% | [3] 9.47% | [5] -55.1% | [7] -91.3% | [8] -77.4% | [9] -71.1% | [19] -68.7% | [11] -30.4% | [12] -91.9% | [13] -93.1% | [14] -80.9% | [15] -69.8% | [16] -50.5% | [18] -37.2%

O=C(CSc1nnc(-c2cccnc2SCc2ccccc2)o1)Nc1nc(Cl)cc(Cl)n1
inactive: [1] 106% | [2] 110% | [3] 85.7% | [4] 106% | [5] 106% | [6] 94.5% | [7] 101% | [8] 94.9% | [9] 113% | [19] 102% | [10] 103% | [12] 67.7% | [13] 109% | [14] 103% | [15] 95.8% | [16] 112% | [17] 101% | [18] 95.7%

Cc1cc(C(C#N)c2ccc(Cl)cc2)c(Cl)cc1NC(=O)c1cc(I)cc(I)c1O (centres undefined)
active: [16] -37%
inactive: [1] 28.8% | [2] 58% | [3] 112% | [4] 39.3% | [5] 40.4% | [6] 13.8% | [7] 13.1% | [8] 75.1% | [10] 41.2% | [11] 31% | [12] 79.8% | [13] 65.3% | [14] 79.8% | [15] 38.7% | [17] 19.1% | [18] 15.3%

CCOC(=O)c1sc2ncnc(Nc3ccc4c(cnn4C(=O)Nc4ccccc4)c3)c2c1C
inactive: [1] 72.6% | [2] 40.7% | [3] 10.7% | [4] 85.8% | [5] 53% | [7] 31.1% | [20] 59.7% | [8] 36.4% | [9] 72.7% | [19] 85% | [10] 84.3% | [11] 61.3% | [12] 87.6% | [13] 78.6% | [14] 87.6% | [15] 83.9% | [18] 91%

COc1ccc(/C=C2/SC(=S)NC2=O)c(OC)c1OC
inactive: [1] 75.6% | [2] 98.3% | [3] 77.8% | [4] 88.2% | [5] 83.5% | [6] 75.6% | [7] 73.8% | [8] 65.9% | [9] 86.9% | [19] 87.4% | [10] 65.9% | [12] 42.5% | [13] 81.3% | [14] 77.4% | [15] 64.3% | [16] 54.2% | [18] 90.1%

O=C1c2ccccc2-c2c1c1cccnc1c(=O)n2C[C@H](O)CO
inactive: [1] 62.8% | [2] 57.7% | [3] 63.9% | [4] 59.2% | [5] 46.8% | [7] 50.9% | [20] 51% | [8] 36.3% | [9] 87.9% | [19] 101% | [10] 79.3% | [11] 35.6% | [12] 49.9% | [13] 84.7% | [14] 27.6% | [15] 65.5%

CCCCCCCCCCCCCCCCCC[n+]1ccc2c(C)c3c(c(C)c2c1)c1cc(O)ccc1n3CC
active: [4] 5.25% | [5] -34.9% | [7] -94.2% | [20] -11.8% | [9] 7.4% | [19] -33.1% | [11] 1.79%
inactive: [1] 48.8% | [2] 17.2% | [3] 24.5% | [8] 20.6% | [10] 19.5% | [12] 39.8% | [13] 17.8% | [14] 25.7% | [15] 71.1%

O=C1/C(=C/c2ccc3c(c2)OCO3)SC(=S)N1C1c2ccccc2Oc2ccccc21
inactive: [1] 93% | [2] 117% | [3] 89.2% | [4] 96.8% | [5] 113% | [6] 93.1% | [7] 97.2% | [8] 89.1% | [9] 96.3% | [19] 115% | [10] 96.8% | [12] 74.2% | [13] 101% | [14] 91.2% | [15] 92.8% | [16] 101% | [17] 86.7% | [18] 96.5%

COc1cc(NC(=O)Nc2cnc(Nc3ccc(N4CCOCC4)cc3)nc2Oc2cccc(OC)c2)cc(OC)c1
inactive: [1] 81.9% | [2] 37.2% | [4] 66.6% | [5] 22% | [6] 47.5% | [8] 33.3% | [9] 32.2% | [19] 40% | [10] 66.5% | [11] 43.3% | [13] 54.7% | [14] 32.8% | [16] 39.1% | [18] 61.3%
active: [3] 9.13% | [7] -19.9% | [12] 6.12%

Cc1cc(SC#N)cc(C(C)(C)C)c1O
inactive: [1] 103% | [2] 91.4% | [3] 92.4% | [4] 113% | [5] 91.4% | [6] 66.8% | [7] 101% | [8] 100% | [9] 105% | [19] 82.2% | [10] 102% | [12] 93.6% | [13] 108% | [14] 101% | [15] 96.4% | [16] 86.1% | [17] 86.4% | [18] 66.9%

O=c1[nH]c(=O)n(C2C[C@H](O)[C@@H](CO)O2)cc1C(F)(F)F (some centres undefined)
inactive: [1] 107% | [2] 103% | [3] 94.3% | [4] 119% | [5] 102% | [6] 91.9% | [7] 106% | [8] 103% | [9] 120% | [10] 109% | [11] 110% | [12] 89.7% | [13] 104% | [14] 106% | [15] 96.3% | [16] 118% | [17] 95% | [18] 70.2%

O=C(O)COc1c(Cl)cc([N+](=O)[O-])cc1Cl
inactive: [1] 103% | [2] 86.2% | [3] 102% | [4] 112% | [5] 97.5% | [6] 65.3% | [7] 96.3% | [8] 100% | [19] 101% | [10] 102% | [12] 94.2% | [13] 99% | [14] 106% | [15] 99.9% | [16] 97.5% | [17] 92.5% | [18] 80.6%
